Results reported in PubChem BioAssay (EPA / NIEHS).
“And” between values parts separate entries of the source, which are not always exact repeats. Identical values can stand only once. Where a structure was tested more than once in an assay, its records may differ in their call. The source made the active and inactive calls. How the source made its calls: active means hit-call score of the fitted dose curve at least 0.9, where 1 is the maximum; inactive means score below 0.9.

What follows are compounds tested on Tissue plasminogen activator (tPA), PLAT (gene 5327) (assay: BSK_BF4T_tPA: BioMAP Diversity Plus: BF4T Assay for Tissue plasminogen activator (tPA) Biomarker Activity (AID 2284272)). Conditions: primary human bronchial epithelial cells with fibroblasts.
Method: BSK_BF4T is a cell-based, multiplexed-readout assay that uses bronchial epithelial cells and dermal fibroblasts, a human vascular primary cell, with measurements taken at 24 hours after chemical dosing in a microplate: 96-well plate.BSK_BF4T_tPA is an assay component measured in the BSK_BF4T assay. It measures tPA antibody related to regulation of gene expression using ELISA technology.Data from the assay component BSK_BF4T_tPA was analyzed at the endpoint, BSK_BF4T_tPA, in the positive analysis fitting direction relative to DMSO as the negative control and baseline of activity. Using a type of binding reporter, gain or loss-of-signal activity can be used to understand protein changes. To generalize the intended target to other relatable targets, this assay endpoint is annotated to the 'protease' intended target family, where the subfamily is 'serine protease'.
The levels of cell surface (or secreted, indicated by the prefix "s") biomarker endpoints were measured by ELISA. Overt cytotoxicity to cells in confluent adherent cultures (all systems other than the BT system) was assessed by measuring total protein levels using sulforhodamine B (SRB) staining in parallel cultures at the time of biomarker measurements, indicated as SRB endpoints. For proliferation assays for adherent cell types, individual cell types are cultured at sub-confluence and relative cell numbers quantified by SRB staining at time points optimized for each system (48 h: 3C and CASM3C systems; 72 h: BT and HDF3CGF systems; 96 h: SAg system). SRB was performed by staining cells with 0.1% SRB after fixation with 10% TCA and reading wells at 560 nm.Viability and proliferation of PBMC (T cells) was quantified by Alamar Blue reduction for the SAg and BT systems. For PBMC viability (referred to as PBMC Cytotoxicity within the assay endpoint names), cells were plated (75,000/well in a 96-well plate) and then chemical samples added for 1 h before addition of activators, SEB and TSST-1 (20 ng/mL final concentration each). Cells were incubated for 90 h. Then, Alamar Blue (20 uL/well) (Invitrogen, Cat DAL1100) was added for 6 h, and the plates were read with a fluorescence microplate reader at 546/580 nm (excitation/emission). For PBMC proliferation, cells were plated and activated as above but incubated for only 16 h prior to addition of Alamar Blue. Plates were read after 6 h.

SMILES | outcome | AC50
C[Si](Cl)(Cl)CCC(F)(F)C(F)(F)C(F)(F)C(F)(F)C(F)(F)C(F)(F)F | inactive | –
NCC(F)(F)C(F)(F)C(F)(F)C(F)(F)C(F)(F)C(F)(F)F | inactive | –
O=C(O)CCC(F)(F)C(F)(F)C(F)(F)F | inactive | –
C=CC(=O)OCC(F)(F)C(F)(F)C(F)(F)COC(=O)C=C | – | 8.12 µM (active)
OCC(O)CC(F)(F)C(F)(F)C(F)(F)C(F)(F)F (stereo not given) | inactive | –
O=C(O)C(F)(F)C(F)(F)C(F)(F)OC(F)(C(F)(F)F)C(F)(F)F | inactive | –
O=S(=O)(O)CCC(F)(F)C(F)(F)C(F)(F)C(F)(F)C(F)(F)C(F)(F)C(F)(F)C(F)(F)F | inactive | –
O=C(F)C1(F)C(F)(F)C(F)(F)C(F)(F)C(F)(F)C1(F)F | inactive | –
CO[Si](C)(CCC(F)(F)C(F)(F)C(F)(F)C(F)(F)C(F)(F)C(F)(F)F)OC | inactive | –
OC(O)C(F)(F)C(F)(F)F | inactive | –
NC(=O)C(F)(F)C(F)(F)C(F)(F)C(F)F | inactive | –
NC(=O)C(F)(F)C(F)(F)C(F)(F)F | inactive | –
CCN(CCO)S(=O)(=O)C(F)(F)C(F)(F)C(F)(F)C(F)(F)C(F)(F)C(F)(F)C(F)(F)C(F)(F)F | inactive | 13.6 µM (active)
O=C(O)C(F)(F)C(F)(F)C(F)(F)C(F)(F)C(F)(F)C(F)(F)C(F)F | inactive | –
NCC(F)(F)C(F)(F)C(F)(F)C(F)(F)C(F)(F)C(F)(F)C(F)(F)C(F)(F)F | inactive | –
O=S(=O)(Cl)C(F)(F)C(F)(F)C(F)(F)C(F)(F)C(F)(F)C(F)(F)C(F)(F)C(F)(F)F | inactive | 23.2 µM (active)
NS(=O)(=O)C(F)(F)C(F)(F)C(F)(F)C(F)(F)C(F)(F)C(F)(F)F | inactive | –
OCC(F)(F)C(F)(F)C(F)(F)CO | inactive | –
O=S(=O)(OCC(F)(F)F)C(F)(F)C(F)(F)C(F)(F)C(F)(F)F | inactive | –

SMILES | outcome | AC50
O=C(O)C(F)(F)OC(F)(F)C(F)(F)OC(F)(F)C(F)(F)OC(F)(F)F | inactive | 20 µM (active) and 5.38 µM (active)
NC(=O)C(F)(F)C(F)(F)C(F)(F)C(F)(F)C(N)=O | inactive | –
O=S(=O)(O)CCC(F)(F)C(F)(F)C(F)(F)C(F)(F)F | inactive | –
OCC(F)(F)C(F)(F)C(F)(F)C(F)(F)C(F)(F)C(F)(F)CO | inactive | –
NC(O)(C(F)(F)F)C(F)(F)F | inactive | –
O=C(O)C(F)(F)C(F)(F)C(F)(F)C(=O)O | inactive | –
CN(C(=O)C(F)(F)C(F)(F)C(F)(F)F)[Si](C)(C)C | inactive | –
OCC(F)(F)C(F)(F)C(F)(F)C(F)(F)C(F)(F)C(F)(F)C(F)(F)C(F)(F)CO | – | 9.85 µM (active) and 12.6 µM (active)
OCCCC(F)(F)C(F)(F)C(F)(F)C(F)(F)C(F)(F)C(F)(F)C(F)(F)C(F)(F)F | – | 22.1 µM (active) and 21 µM (active)
C=CC(=O)OCC(F)(F)C(F)(F)C(F)(F)C(F)(F)C(F)(F)C(F)(F)C(F)(F)C(F)F | inactive | –
O=C(Cl)C(F)(F)C(F)(F)C(F)(F)C(F)(F)C(F)(F)C(F)(F)C(F)(F)F | inactive | –
FC(F)(F)C(F)(F)C(F)(F)C(F)(F)C(F)(F)C(F)(F)CC[Si](Cl)(Cl)Cl | inactive | –
CCOC(=O)CC(=O)C(F)(F)C(F)(F)F | inactive | –
FC(F)(F)C(F)(F)C(F)(F)C(F)(F)C(F)(F)C(F)(F)C(F)(F)CCI | inactive | –
FC(F)(F)C(F)(F)C(F)(F)CC1CO1 (stereo not given) | inactive | –
OCC(O)CC(F)(F)C(F)(F)C(F)(F)C(F)(F)C(F)(F)C(F)(F)C(F)(F)C(F)(F)F (stereo not given) | inactive | –
COC(F)(C(F)F)C(F)(F)F (stereo not given) | inactive | –
C=C(C)C(=O)OCC(F)(F)C(F)(F)C(F)(F)C(F)F | inactive | –
